Shown are actives, neighbours in structure and some others; about 3% of the full set was active somewhere.
Sm TGR inh = qHTS Assay for the Inhibitors of Schistosoma Mansoni Peroxiredoxins. Schistosoma mansoni thioredoxin glutathione reductase (TGR), Q962Y6. 360,000 compounds, 3% hits. Potency, µM (doses to about 114 µM), without a hit: top-dose activity change, negative = inhibition, hits mostly inhibitors. AID 485364, 2010. purified TGR, DTNB reduction, TNB absorbance 405 nm; active = well fitted inhibition curve with a large enough effect; inconclusive = small, poorly fitted or top-dose-only effect; inactive = no such curve, though single readings can be large or run the other way; also: % is scaled to controls: 0 for no effect and ±100 for the full control effect; nearly all actives have a fitted effect of over 60% in size
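First, TGR (20 nM dispensed) and NADPH were mixed with compound. Second, a 15 min room-temperature incubation followed. Third, further NADPH and then DTNB were added to start the reaction. Finally, TNB absorbance was monitored kinetically.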
SARS PLP yeast = qHTS of Yeast-based Assay for SARS-CoV PLP. S. cerevisiae expressing SARS-CoV PLpro, growth rescue. Potency, µM (titrated, usually from 32.9 µM), for the others: at the highest dose activity, positive = growth rescue, most hits filed as activators. 330,000 compounds, 0.19% hits; calls by dose curve; also: 0% is about no effect; nearly all actives have a fitted effect of over 55% in size
Starred values were filed as active, the others as inactive; ? = inconclusive; . = no result given. Potency is read from the fitted curve at half-maximal effect.

SMILES	Sm TGR inh	SARS PLP yeast
CCCCCSc1nc2sc3c(c2c(=O)n1-c1ccc(OC)cc1)CCN(C(C)=O)C3	-4%	.
COc1cccc(/C=C/c2[nH]c(=O)[nH]c(=O)c2[N+](=O)[O-])c1O	35µM*	-2%
COCCn1nnnc1C(c1ccc(O)c(OC)c1)N1CCc2ccccc2C1 (centres undefined)	0.35µM*	2%
CC(C)OC(=O)CSc1nnc(-c2cnccn2)n1Cc1ccco1	-4%	.
Cc1ccc(CN2CCCn3nc(C(=O)NCc4cc(C)ccc4C)cc3C2=O)cc1	-4%	.
COc1ccc(NC(=S)NC(NC(=O)CF)C(Cl)(Cl)Cl)cc1[N+](=O)[O-] (centres undefined)	35µM*	0%
CC(=O)N(c1ccccc1C)C1CCCC1	-1%	4%
COc1ccc2c(c1)CCc1c(C(=O)Nc3c(C)nn(Cc4ccc(Cl)cc4)c3C)noc1-2	-26%	.
NC(=O)CN1CCN(S(=O)(=O)c2ccc(Cl)cc2)CC1	.	-1%
Cc1ccc(/C=C/C(=O)N2CCCC(C(N)=O)C2)o1 (centres undefined)	32µM*	0%
Cc1nc(-c2ccccc2)sc1CCNC(=O)c1ccco1	-1%	.
CCCCN(CC)Cc1c(O)ccc2c(-c3ccccc3)cc(=O)oc12	50µM*	-2%
CC1CCc2c(sc3nnn(CCCCOc4ccc(Cl)cc4)c(=O)c23)C1 (centres undefined)	7%	.
CCc1ccc(C(=O)Nc2cccc(-c3nc4cc(C(C)C)ccc4o3)c2)cc1	0%	.
O=C(COC(=O)c1ccc(S(=O)(=O)N2CCCCC2)cc1)NCc1ccco1	?	0%
COc1ccc(C(N)CCc2ccco2)cc1 (centres undefined)	-17%	8%
O=C(/C=C/c1ccco1)NC(=S)Nc1ccccc1N1CCOCC1	32µM*	19%
CCCCCc1nn2cc(-c3ccccc3)nc2s1	-6%	.
NC(=O)CN1C(=O)/C(=c2\sc3nc(=O)c(Cc4ccccc4)nn3c2=O)c2ccccc21	0.35µM*	2%
COC(=O)[C@@H]1CCCN1C(=O)CCc1nnc(CCc2c[nH]c3ccccc23)o1	14%	-4%
O=c1n(Cc2ccc(Cl)cc2)nc2n1-c1ccccc1OC2	3%	.
CCCC(=O)NC(=S)Nc1cccc2c(O)cccc12	14µM*	-1%
O=C(OCc1nnc(-c2ccccc2)o1)c1ccc(CO)cc1	1%	4%
O=C(CCNc1ccc(F)cc1)c1cccc([N+](=O)[O-])c1	0.5µM*	-27%
O=C(c1ccc(Br)cc1)N1CCN(CCc2ccncc2)CC1	0%	.
SMILES	Sm TGR inh	SARS PLP yeast
CC(=O)Nc1c(C(=O)Nc2cccc(C)c2)nnn1-c1ccc(C)cc1	-27%	.
Fc1ccc(CNCCc2ccc3c(c2)OCO3)cc1	0%	2%
N/C(=N\S(=O)(=O)c1ccccc1)c1ccc([N+](=O)[O-])cc1	13µM*	5%
C/C(=C\c1ccc(C)o1)C(=O)c1c(C)cc(C)[nH]c1=O	18µM*	5%
O=c1c2ccccc2n(Cc2cccc(F)c2)c(=O)n1Cc1ccccc1Cl	-1%	.
CCN(CC)c1cc(C)nc2nc(-c3ccc(C)cc3)nn12	0%	.
COc1ccc(S(=O)(=O)N2CCN(CC(=O)c3ccc(O)c(O)c3)CC2)cc1	20µM*	-5%
COc1ccc(N2CCN(S(=O)(=O)c3ccc4c(c3)NC(=O)CC(=O)N4)CC2)cc1	11µM*	6%
COc1ccccc1N1CCN(C(=O)CN2C(=O)COc3ccc(S(=O)(=O)N4CCCC4)cc32)CC1	-1%	.
COc1ccccc1NC(=O)Cn1c(=O)n(-c2ccc(C)cc2)c(=O)c2ccc(C(=O)NCc3ccco3)cc21	-14%	.
COc1ccccc1-c1nnc(SCC(=O)Nc2oc(C)c3c(C)n[nH]c(=O)c23)n1C	19%	-2%
CCOC(=O)c1cc2c(=O)n3ccccc3nc2n(Cc2ccco2)c1=NC(=O)c1ccc(OC)cc1	?	0%
COC/C=C/C1=CC2=CC(=O)C(C)(OC(=O)c3ccco3)C(=O)C2=CO1 (centres undefined)	3.2µM*	-2%
COc1cc(OC)c(NC(=O)Cn2c(=O)oc3cc(S(=O)(=O)N4CCCC4)ccc32)cc1Cl	0%	.
CC(C)c1ccc(N2C(=O)C(Cl)=C(N3CCOCC3)C2=O)cc1	2%	7%
COc1ccccc1CNC(=O)CCn1c(=O)c2ccccc2n(CC(=O)Nc2ccc(C)cc2Cl)c1=O	5%	.
COc1ccccc1NC(=O)C1C2C=CC(O2)C1C(=O)O (centres undefined)	40µM*	1%
Cc1nn2c(N3CCN(CCO)CC3)c3c(nc2c1-c1ccccc1)CCCC3	13%	0%
CCc1ccc(-n2nc3ccc(NC(=O)COc4ccc(OC)cc4)cc3n2)cc1	7%	.
